From PubChem BioAssay AID1159580 (chemical genetic matrix, 2015)
Hit rate of the full screen: of about 5,500 compounds, about 2,000 (36%) were called active. Inconclusive results (about 18%) are left out. Rule as the data show it: active = normalized growth mostly below about 0.91 (no sharp cut-off); inconclusive = no clear call, values can overlap the other calls; inactive = mostly above about 0.92. Some of the results follow.

Test: chemical genetic growth profiling, strain panel (AID 1159580);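 also: tested at 20 µM; growth read once vehicle control cultures reached saturation at 30 °C; 1 = growth at the plate median or of vehicle wells; lower values mean less growth of the strain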
Conditions: S. cerevisiae deletion strains, growth OD

Measured: normalized growth

Clc1cncc(Cl)c1N/N=C\C1CC2C=CC1C2 (stereo not drawn)
inactive: locus YAL013W, strain DEP1, hits give low values 0.937 | locus YBR229C, strain ROT2, hits give low values 0.939 | locus YCL061C, strain MRC1, hits give low values 0.928 | locus YDL101C, strain DUN1, hits give low values 0.926 | locus YDL134C, strain PPH21, hits give low values 1.01 | locus YDR150W, strain NUM1, hits give low values 0.915 | locus YEL061C, strain CIN8, hits give low values 0.914 | locus YGR078C, strain PAC10, hits give low values 0.967 | locus YJL187C, strain SWE1, hits give low values 0.989 | locus YJR043C, strain POL32, hits give low values 1 | locus YJR075W, strain HOC1, hits give low values 0.935 | locus YLR058C, strain SHM2 (second series), hits give low values 0.99 | locus YMR219W, strain ESC1, hits give low values 0.988 | locus YMR263W, strain SAP30, hits give low values 0.939 | locus YMR307W, strain GAS1, hits give low values 0.878 | locus YNL153C, strain GIM3, hits give low values 0.957 | locus YNL322C, strain KRE1, hits give low values 0.986 | locus YNR030W, strain Alg12, hits give low values 0.924 | locus YPL055C, strain LGE1, hits give low values 0.872 | locus YPL241C, strain CIN2, hits give low values 0.871
active: locus YHR030C, strain SLT2, hits give low values 0.644 | locus YHR087W, strain rtc3, hits give low values 0.874 | locus YLR039C, strain RIC1, hits give low values 0.599 | locus YLR085C, strain ARP6, hits give low values 0.74 | locus YLR262C, strain YPT6, hits give low values 0.601 | locus YML094W, strain GIM5, hits give low values 0.838 | locus YNL298W, strain CLA4 (second series), hits give low values 0.799 | locus YPR135W, strain CTF4, hits give low values 0.622
